From PubChem BioAssay (NCI)
Values joined by “and” are separate entries in the source; they are usually repeats but may differ in a detail not shown here. Equal values may be shown once. The panel holds about 83,000 compounds, 20% with a hit somewhere; the sample as a whole holds those more often.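 Growth was measured after 48 h exposure to one concentration of compound in 96-well plates. Values under 10 count as active.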 Active and inactive are the calls of the source.

Experiments:
Assay in all cases: NCI-60 one-dose screen, 48 h (100 = growth as untreated, 0 = no growth, -100 = all killed)
Conditions in all cases: 10 µM unless noted
SK-MEL-2 melanoma = system: SK-MEL-2 melanoma
EKVX NSCLC = system: EKVX NSCLC
SN12C renal = system: SN12C renal
UO-31 renal = system: UO-31 renal
TK-10 renal = system: TK-10 renal
ACHN renal = system: ACHN renal
CAKI-1 renal = system: CAKI-1 renal
A498 renal = system: A498 renal
CCRF-CEM leukemia = system: CCRF-CEM leukemia
MOLT-4 leukemia = system: MOLT-4 leukemia
SR leukemia = system: SR leukemia
RPMI-8226 leukemia = system: RPMI-8226 leukemia
OVCAR-8 ovarian = system: OVCAR-8 ovarian
OVCAR-5 ovarian = system: OVCAR-5 ovarian
OVCAR-4 ovarian = system: OVCAR-4 ovarian
SK-OV-3 ovarian = system: SK-OV-3 ovarian
IGROV1 ovarian = system: IGROV1 ovarian
OVCAR-3 ovarian = system: OVCAR-3 ovarian
HS 578T breast = system: HS 578T breast
NCI/ADR-RES ovarian = system: NCI/ADR-RES ovarian

Structure (SMILES) | growth (SK-MEL-2 melanoma) | growth (EKVX NSCLC) | growth (SN12C renal) | growth (UO-31 renal) | growth (TK-10 renal) | growth (ACHN renal) | growth (CAKI-1 renal) | growth (A498 renal) | growth (CCRF-CEM leukemia) | growth (MOLT-4 leukemia) | growth (SR leukemia) | growth (RPMI-8226 leukemia) | growth (OVCAR-8 ovarian) | growth (OVCAR-5 ovarian) | growth (OVCAR-4 ovarian) | growth (SK-OV-3 ovarian) | growth (IGROV1 ovarian) | growth (OVCAR-3 ovarian) | growth (HS 578T breast) | growth (NCI/ADR-RES ovarian)
Clc1cccc(/C=N/Nc2nc(N/N=C/c3cccc(Cl)c3)nc(N3CCOCC3)n2)c1 | -1.89% (active) | 72.2% (inactive) | 59.9% (inactive) | 26.8% (inactive) | 100% (inactive) | 25.8% (inactive) | 37.6% (inactive) | 4.3% (active) | 24.8% (inactive) | 6.04% (active) | 7.7% (active) | 38.8% (inactive) | 49.5% (inactive) | 95.5% (inactive) | 66.4% (inactive) | 130% (inactive) | 50.7% (inactive) | 56.3% (inactive) | 67.5% (inactive) | 61.8% (inactive)
CCCc1cc2cc(-n3nc(CC)c4c3CC(C)(C)CC4=O)cc(NC3CCC(O)CC3)c2c(=O)[nH]1 (stereo not given) | 53.1% (inactive) | 52.4% (inactive) | 7.81% (active) | 14.1% (inactive) | 0.71% (active) | 8.86% (active) | 19.6% (inactive) | 37% (inactive) | 21.8% (inactive) | 15.3% (inactive) | 0.947% (active) | 12.4% (inactive) | 21.9% (inactive) | 35.2% (inactive) | 64.9% (inactive) | 27.2% (inactive) | 25.4% (inactive) | 46.7% (inactive) | 16.1% (inactive) | 39.9% (inactive)
COc1ccc(C(=O)c2c(N)c(C#N)cn2-c2ccc(Cl)cc2Cl)cc1 | 97% (inactive) | 93.6% (inactive) | 100% (inactive) | 84.5% (inactive) | 105% (inactive) | 98.1% (inactive) | 91.7% (inactive) | 109% (inactive) | 101% (inactive) | 90.7% (inactive) | 92.1% (inactive) | 101% (inactive) | 94.6% (inactive) | 93.9% (inactive) | 103% (inactive) | 117% (inactive) | 101% (inactive) | 106% (inactive) | 90.9% (inactive) | 86.7% (inactive)
OCC(Nc1ncnc2ccc(-c3cnc4cnccn34)cc12)c1ccccc1 (stereo not given) | 45% (inactive) | 52.3% (inactive) | 80.7% (inactive) | 36.6% (inactive) | 40% (inactive) | 43.3% (inactive) | 41.7% (inactive) | 76.4% (inactive) | 80.5% (inactive) | 76.1% (inactive) | 73.5% (inactive) | 62.5% (inactive) | 79.7% (inactive) | 83.8% (inactive) | 63.7% (inactive) | 80.9% (inactive) | 39.1% (inactive) | 71.9% (inactive) | 84.1% (inactive) | 90.3% (inactive)
O=C(CSc1nnc(-c2ccc(Cl)cc2)n1-c1ccccc1)Nc1ccc(Cl)cc1 | 87.3% (inactive) | 49.7% (inactive) | 16.3% (inactive) | 12% (inactive) | -6.39% (active) | -2.97% (active) | 50.9% (inactive) | 41.4% (inactive) | 53.9% (inactive) | 84.6% (inactive) | 18.6% (inactive) | 31% (inactive) | 31% (inactive) | 37.3% (inactive) | -55.8% (active) | 75% (inactive) | 23.3% (inactive) | 57.5% (inactive) | 38.4% (inactive) | 34.7% (inactive)
CC(=O)OC[C@@]12Oc3c(cccc3-c3ccc(O)c4c3O[C@]3(COC(C)=O)C(=C4O)C(=O)C[C@H](C)[C@@H]3OC(C)=O)C(O)=C1C(=O)C[C@H](C)[C@@H]2OC(C)=O | -20.4% (active) | 16.4% (inactive) | 7.7% (active) | 9.35% (active) | 9.84% (active) | 7.48% (active) | 0.254% (active) | 1.51% (active) | 14.3% (inactive) | 4.81% (active) | -7.02% (active) | -27.1% (active) | 15% (inactive) | 27.6% (inactive) | 5.47% (active) | -1.41% (active) | 26.9% (inactive) | 11.6% (inactive) | -13.6% (active) | 24.7% (inactive)
O=C(Nc1ccc(N=Cc2c(O)[nH]c3ccccc23)cc1)Nc1ccc(S(=O)(=O)Nc2ncccn2)cc1 | 111% (inactive) | 98.1% (inactive) | 98.8% (inactive) | 81.7% (inactive) | 108% (inactive) | 104% (inactive) | 94.8% (inactive) | 114% (inactive) | 109% (inactive) | 121% (inactive) | 96.4% (inactive) | 107% (inactive) | 102% (inactive) | 130% (inactive) | 101% (inactive) | 114% (inactive) | 112% (inactive) | 117% (inactive) | 103% (inactive) | 106% (inactive)
CCN(CC)CCOc1ccc(C(=C(c2ccccc2)C2CCCC2)c2ccc(OCCN(CC)CC)cc2)cc1 | 6.57% (active) | 48.4% (inactive) | 6.33% (active) | 86.5% (inactive) | 74.3% (inactive) | 95.3% (inactive) | 94.2% (inactive) | 96.5% (inactive) | 8.31% (active) | 0.859% (active) | -5.92% (active) | -30.8% (active) | 40.5% (inactive) | 38.5% (inactive) | 34.7% (inactive) | 21.2% (inactive) | -40.4% (active) | 16.9% (inactive) | 12.8% (inactive) | 97.1% (inactive)
O=C(CCCCCCNC(=O)C(O)(O)C(F)(F)F)Nc1ncc(-c2ccccc2)s1 | -23.3% (active) | 20.8% (inactive) | 2.31% (active) | -27.9% (active) | -10.3% (active) | -53.1% (active) | -40.4% (active) | -41.8% (active) | 22.5% (inactive) | 5.09% (active) | 10.9% (inactive) | 14.6% (inactive) | -2.23% (active) | -0.912% (active) | 18.9% (inactive) | -23.8% (active) | -23.5% (active) | -43% (active) | 0.452% (active) | 2.08% (active)
O=C(/C=C/Nc1ccc(S(=O)(=O)Nc2ncccn2)cc1)c1ccc(N=Cc2c(O)[nH]c3ccccc23)cc1 | 118% (inactive) | 103% (inactive) | 98.3% (inactive) | 92.4% (inactive) | 112% (inactive) | 106% (inactive) | 94.4% (inactive) | 98.5% (inactive) | 104% (inactive) | 109% (inactive) | 82.1% (inactive) | 86.4% (inactive) | 101% (inactive) | 115% (inactive) | 106% (inactive) | 109% (inactive) | 118% (inactive) | 137% (inactive) | 105% (inactive) | 110% (inactive)
CCCCCCCCCC(=O)NC(C)(C)C(=O)N1CCC[C@H]1C(=O)N[C@@H](CC(C)C)C(=O)N[C@@](C)(CC)C(=O)N[C@@H](CCC(N)=O)C(=O)N[C@H](CCC(N)=O)C(=O)NC(C)(C)C(=O)NC(C)(C)C(=O)N[C@@H](CCC(N)=O)C(=O)N[C@H](CC(C)C)C(=O)N[C@H](CO)CC(C)C | -86.8% (active) and -74.3% (active) | -87.8% (active) and -64.6% (active) | -86.4% (active) and -84.1% (active) | -94% (active) and 26.4% (inactive) | -70.9% (active) and 14.9% (inactive) | -85.3% (active) and 18.4% (inactive) | -67.5% (active) and 5.79% (active) | -91.3% (active) and -31.5% (active) | -72% (active) and -39.7% (active) | -81.5% (active) and -26.1% (active) | -77.5% (active) and 1.34% (active) | -67.5% (active) and -26% (active) | -86.4% (active) and -49.5% (active) | -97.7% (active) and -82.4% (active) | -20.8% (active) and 50.4% (inactive) | -70.9% (active) and 19.4% (inactive) | -87% (active) and 5.72% (active) | -23.8% (active) | -71.3% (active) and -59% (active) | -83% (active) and 0.971% (active)
COC(=O)c1cccc(NC2=C(Cl)C(=O)c3nc(C)ccc3C2=O)c1 | 101% (inactive) | 54.3% (inactive) | 93.1% (inactive) | 48.5% (inactive) | 128% (inactive) | 0.427% (active) | 103% (inactive) | 71% (inactive) | 5.63% (active) | 19.7% (inactive) | 18.7% (inactive) | 3.31% (active) | 77.4% (inactive) | 99.8% (inactive) | -97.6% (active) | 87.6% (inactive) | -58.1% (active) | 4.2% (active) | 102% (inactive) | 89.7% (inactive)
COc1ccc(-c2cnc(NC(=O)CCCCCCNC(=O)C(O)(O)C(F)(F)F)s2)cc1 | -27.3% (active) | 19.6% (inactive) | 3.72% (active) | -27.4% (active) | -20.1% (active) | -29.5% (active) | -39.9% (active) | -44.2% (active) | 18.7% (inactive) | 6.5% (active) | 13.2% (inactive) | 14% (inactive) | -3.57% (active) | 4.6% (active) | -9.83% (active) | -19.3% (active) | -18.7% (active) | -50.6% (active) | 9.86% (active) | -2.38% (active)
